Laboratory results published in PubChem BioAssay AID1851 (National Center for Advancing Translational Sciences (NCATS), 2009).
“And” between values parts separate entries of the source, which are not always exact repeats. Identical values can stand only once. Out of some 16,000 compounds screened, about 4,000 (25%) were called active. About 26% were inconclusive and are not listed. The call rests on the fitted dose curve; in most records, active means well fitted curve in the direction sought with a large enough effect; inconclusive means small, poorly fitted or top-dose-only effect, or effect the other way; inactive means no such curve, though single readings can be large or run the other way. Not all results are given here.

These compounds were tested against Cytochrome P450 2C9 (Homo sapiens) (UniProt P11712) (assay: Cytochrome panel assay with activity outcomes). Conditions: recombinant CYP, pro-luciferin dealkylation, luminescence, p450-cyp2c9; series mostly up to 57.1 µM; activity, negative = inhibition: at the top concentration.
On the % scale 0 is the no-effect control and ±100 the full control effect.

Chain of Cytochrome P450 2C9 (Homo sapiens) (P11712 whole entry, looked up): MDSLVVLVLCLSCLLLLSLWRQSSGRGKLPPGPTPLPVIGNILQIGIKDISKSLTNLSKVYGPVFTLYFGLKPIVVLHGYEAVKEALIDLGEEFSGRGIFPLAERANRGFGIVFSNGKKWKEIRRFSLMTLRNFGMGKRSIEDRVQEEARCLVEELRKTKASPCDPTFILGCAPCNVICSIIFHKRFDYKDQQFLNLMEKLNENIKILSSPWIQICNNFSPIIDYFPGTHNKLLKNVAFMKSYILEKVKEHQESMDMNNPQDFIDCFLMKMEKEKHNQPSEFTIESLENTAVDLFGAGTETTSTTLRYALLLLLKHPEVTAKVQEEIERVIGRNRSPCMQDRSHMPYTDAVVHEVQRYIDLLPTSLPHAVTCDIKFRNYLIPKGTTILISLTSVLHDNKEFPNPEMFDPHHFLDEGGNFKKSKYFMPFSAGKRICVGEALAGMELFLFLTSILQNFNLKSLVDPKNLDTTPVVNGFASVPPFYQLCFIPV

AC50, active:
O=C(Nc1cccc(NC(=O)c2ccc(-c3cccc(Br)c3)o2)c1)c1ccco1 5.01 µM
CCCSc1nc(SCC(=O)NCc2ccccc2)c2c3c(sc2n1)COC(C)(CC)C3 (stereo unspecified) 3.98 µM
Cc1nc(SCC(=O)c2ccc(Cl)s2)c2oc3ccccc3c2n1 0.447 µM
O=C(CSc1ncccn1)Nc1ccc(S(=O)(=O)N2CCCCC2)cc1 7.94 µM
COCCOC(=O)C1=C(C)NC(=O)N(C(C)=O)C1c1ccc(Cl)cc1 (stereo unspecified) 4.47 µM
CCCCCOc1ccc(OC(=O)c2ccncc2)cc1 2.82 µM
COc1cccc(N(C(=O)Cn2nnc(-c3ccc(C)cc3)n2)C(C(=O)NC(C)(C)C)c2c[nH]c3ccccc23)c1 (stereo unspecified) 5.01 µM
COc1cccc(Cn2c(=O)c(-c3cccs3)nc3cnc(N4CCNCC4)nc32)c1 12.6 µM
O=C(C[C@@H]1C=Cc2ccccc2N1C(=O)c1ccccc1)c1ccccc1 2.51 µM
COc1cc2c(cc1OC)-c1cc(=Nc3c(C)cc(C)cc3C)n(C)c(=O)n1CC2 1.26 µM
COc1ccc(OC)c(Nc2nc(-c3sc(NC(=O)c4ccccc4)nc3C)cs2)c1 3.55 µM
CCn1c(SCc2ccc(C#N)cc2)nnc1-c1ccc(S(=O)(=O)N2CCCCC2)cc1 4.47 µM
Cc1ccc(C)c(-c2cc(C(=O)Nc3nccs3)c3ccccc3n2)c1 2.82 µM
Cc1ccc(-c2cc(C(=O)NCc3ccco3)c3ccccc3n2)s1 3.98 µM
CC(=O)N[C@H](c1ccccc1)[C@@]1(C)C[C@@H]1[C@@H](C)C(=O)Nc1ccc2ccccc2c1 10 µM
COc1cc(C)ccc1OCCOc1cc(C)ccc1Cl 0.794 µM
O=C(O)c1cc([N+](=O)[O-])ccc1NCCCc1ccccc1 0.501 µM
Cc1ccc(Nc2c([N+](=O)[O-])ccc3c2=NC2(CCCCC2)N=3)cc1 5.01 µM
O=C(OC1CCN(c2ncc(C(F)(F)F)cc2Cl)CC1)c1ccccc1 10 µM
O=C(CSc1nc2ccccc2c(=O)n1CCCO)NCc1ccccc1 12.6 µM
O=C(Nc1ccccc1)N1CCSc2cc(Cl)ccc21 2.24 µM
Cc1ccc(OCCCC(=O)NCc2ccco2)cc1 14.1 µM
COCCCCC(=NOCCN)c1ccc(C(F)(F)F)cc1 3.98 µM
N#Cc1ccc(Oc2nc(C(N)=O)cc(-c3ccccc3)n2)cc1 6.31 µM
O=C(NCc1ccccc1)C(c1ccc(F)cc1)N(Cc1ccco1)C(=O)c1ccccn1 (stereo unspecified) 15.8 µM
CCOC(=O)C1=C(C)NC(C)=C(C(=O)OC)[C@@H]1c1cccc([N+](=O)[O-])c1 0.316 µM
S=C(S)NCCCn1ccnc1 2 µM
COC(=O)c1ccc(NC(=O)c2ccccc2NS(=O)(=O)c2ccccc2)cc1 0.2 µM
Clc1ccc(COn2c(-c3ccccc3)nc3ccccc32)cc1 10 µM
CC(C)Nc1nc(Oc2ccc(Cl)cc2)cc(C(F)(F)F)n1 15.8 µM
CN(Cc1ccccc1)C(=O)CC(c1ccccc1)c1cc(Cl)ccc1O (stereo unspecified) 4.47 µM
O=C(c1ccc([N+](=O)[O-])cc1)[C@@H](Br)[C@@H](Br)c1ccnc2ccccc12 3.16 µM

AC50, inactive:
Cc1cc(NC(=O)c2cc(C(C)C)on2)no1

activity, negative = inhibition, inactive:
O=C(NCCCN1CCc2ccccc2C1)C1CCN(S(=O)(=O)N2CCCC2)CC1 -27%
COCCn1c(=O)c(-c2ccc(Cl)cc2)nc2cnc(Nc3ccccc3)nc21 6.62%
Nc1n[nH]c2ccccc12 -15.6% [at 11.4 µM]
COc1ccc(-n2c(=O)c(-c3cc(F)cc(F)c3)nc3cnc(N4CCOCC4)nc32)cc1 -5.13%
O=C(O)CC(c1ccccc1)n1cnnn1 (stereo unspecified) -6.07%
Cc1ccc(NC(=O)c2ccc(CSc3nnc(-c4ccncc4)n3C)cc2)cc1 -29.8%
COCCn1c(=O)c(-c2cn(C)c3ccccc23)nc2cnc(Oc3ccc(OC)cc3)nc21 0.611%
O=C(O)c1nn(-c2ccc(Cl)cc2)c2c1C(=O)c1ccccc1C2=O -5.15% [at 11.4 µM]
CN(C(=O)CCCOc1ccc2[nH]c(=O)ccc2c1)C1CCCCC1 25.2%
Cc1ccc(C(=O)C(OC(=O)CN2C(=O)c3ccccc3C2=O)c2ccccc2)cc1 (stereo unspecified) -20.4%
CC[C@H](C)C(=O)O[C@H]1CCC=C2C=C[C@H](C)[C@H](CC[C@@H]3C[C@H](O)CC(=O)O3)[C@H]21 -8.33%
O=C(O)CCCc1ccc2ccccc2c1 -4.57% [at 11.4 µM]
O=C(Nc1c(C(=O)N2CCCCC2)cnn1-c1ccccc1)c1ccco1 -26.3%
S=C(S)NCCN1CCNCC1 -16.5% [at 11.4 µM]
CCn1c(CNC(=O)COc2ccc(C(C)C)cc2)nnc1SCC(=O)Nc1cc(F)ccc1C -17%
CCn1c(SCC(=O)N2CCN(S(=O)(=O)c3ccccc3)CC2)nnc1-c1cccs1 -37.8%
CN1CCN(c2ccnc(-c3ccc(N(C)C)cc3)n2)CC1 4.88% [at 2.29 µM]
CO[C@@H]1COC(=O)C/C=C\[C@H](C)[C@@H](NS(=O)(=O)c2ccc(C)cc2)COC(=O)C/C=C\[C@@H]1C -12.8% [at 11.4 µM] and 11% [at 11.4 µM]
O=C(O)/C(=C\c1ccc(O)cc1)c1cccc2ccccc12 -3.39% [at 11.4 µM]
COc1ccc(N(CC(=O)O)N=O)cc1 -1.12% [at 11.4 µM]
CC(C)(C)c1cc2c(O)c(c1)Cc1cc(C(C)(C)C)cc(c1O)Cc1cc(C(C)(C)C)cc(c1O)Cc1cc(C(C)(C)C)cc(c1O)Cc1cc(C(C)(C)C)cc(c1O)Cc1cc(C(C)(C)C)cc(c1O)Cc1cc(C(C)(C)C)cc(c1O)Cc1cc(C(C)(C)C)cc(c1O)C2 -3.37% [at 11.4 µM]
Cn1c(=O)c2[nH]c(COCc3nc4c([nH]3)c(=O)n(C)c(=O)n4C)nc2n(C)c1=O 7.37% [at 11.4 µM]
CC(N)=NCCCC[C@H](N)C(=O)O 5.68%
CNc1cc(-c2ccccc2C(F)(F)F)ncn1 22.5% [at 2.29 µM]
CN1CCN([C@@H]2Cc3ccccc3Sc3ccc(Cl)cc32)CC1 -20.1%
O=C(c1cnccn1)N1CCC2(CCCN(c3ncccn3)C2)CC1 -7.23%
Cn1cccc1C(=O)N1CCC[C@@]2(CCN(c3ccccc3)C2)C1 -11.1%
COc1ccc2cc3cc(C(=O)NCc4ccccn4)oc3nc2c1 17.7%
CSc1ccc(NC(=O)Nc2cc(C)ccn2)cc1 -15.6% [at 11.4 µM]
c1ccc2c(NCCN3CCOCC3)nc(-c3ccoc3)nc2c1 -0.137% [at 2.29 µM]
COc1cc2cc3c4cc(OC)c(OC)cc4cc[n+]3c(C)c2cc1OC 13.1% [at 25.6 µM]
N[C@]1(C(=O)O)CCc2cc(P(=O)(O)O)ccc21 -9.65%
Nc1nc(-c2cccnc2)cc(-c2cc(-c3cccnc3)nc(N)n2)n1 -11.2% [at 11.4 µM]
CCNc1ncc2nc(-c3cccs3)c(=O)n(CCc3ccccc3)c2n1 -4.57%
CCOC(=O)CCN1C(=O)[C@H]2[C@@H]3[C@H](O)[C@H](O)CC(=O)[C@H]3CC[C@H]2C1=O 14.8% [at 11.4 µM] and 4.05% [at 11.4 µM]
CCOc1ccc2nc(C)cc(Nc3ccc4c(c3)OCCO4)c2c1 13.7%
COc1c(O[C@H]2O[C@@H](CO)[C@@H](O)[C@@H](O)[C@@H]2O)cc2c(c1OC)-c1ccc(SC)c(=O)cc1[C@H](NC(C)=O)CC2 -8.94% [at 25.6 µM]
COc1cc2nncc(SCc3ccc(Cl)c(Cl)c3)c2cc1OC -3.4% [at 11.4 µM]
CCOC(=O)c1cnn(CCOC(=O)C(C)(C)C)c1NC(=O)C(C)(C)C -32.9%
CCN(CC)CCNC(=O)C(C)c1nn(C)c(=O)c2ccccc12 (stereo unspecified) -0.184%
COCCCNC(=O)C(=O)N/N=C/c1ccc(OCC(=O)Nc2cccc(Cl)c2C)c(OC)c1 -2.04%
COc1ccc(OC)c(C2N(c3cc(C)on3)C(=O)C3CCCN32)c1 (stereo unspecified) -0.725%
O=C(c1cc(C(F)(F)F)cc(C(F)(F)F)c1)N1CCC2(CC1)CN(c1ccccn1)C2 -21.7%
Cc1[nH]c2ccccc2c1CCNC(=O)c1ccc2c(c1[N+](=O)[O-])C(=O)c1ccccc1C2=O -4.48%
c1ccc(C(c2ccccc2)N2CCCC3(CCNCC3)C2)cc1 -17.7%
CC(C)OC(=O)C(C)(C)Oc1ccc(C(=O)c2ccc(Cl)cc2)cc1 -71.5% [at 25.6 µM]
COc1ccc(CNc2ncncc2-c2ccc(C(=O)N(C)C)cc2)c(OC)c1 -28.8% [at 2.29 µM]
COc1ccc(C[N+](C)(C)N)cc1OC 13.9% [at 11.4 µM]
CS(=O)(=O)Nc1cccc(-c2cncnc2Nc2ccccc2)c1 -11.4% [at 2.29 µM]
COc1cc(S(C)=O)ccc1-c1nc2ncccc2[nH]1 (stereo unspecified) -9.95% [at 25.6 µM]
Cc1noc(C)c1-c1nc(Nc2ccc(F)cc2)c2ccccc2n1 -2.69% [at 2.29 µM]
CC(C)(CN)CN 2.97% [at 11.4 µM]
O=c1c(-c2ccc(F)c(F)c2)nc2cncnc2n1C1CC1 12.8%
COc1ccc(-c2nnc(-c3cccnc3)o2)cc1 -20.5%
CC(=O)NC(Cc1ccc(F)cc1)C(=O)O (stereo unspecified) 7.48%
O=C(N/N=C/c1ccc(F)cc1)c1ccc(Br)cc1 -7.63%
CC(C)C(NC(=O)C1CCCCC1)C(=O)NCc1ccccn1 (stereo unspecified) -22.3%
COCC(=O)N1CCC2(CC1)CN(C(c1ccccc1)c1ccccc1)C2 6.75%
